The term inhibition denotes the change of the read-out against control, counted positive when it falls.

From PubChem BioAssay AID1645857 (Buhrlage Lab, Dana-Farber Cancer Institute and Novartis …, 2021) come the findings set out here.

The campaign covered roughly 47,000 compounds. About 1,400 (3%) were called active. This is one part of a sample in which actives are shown more often than they occur. Unmarked numbers belong to inactive results. No stated cut-off is given here; in the data, active means inhibition above about 30%; inactive means the rest.

In this assay the target is Ubiquitin carboxyl-terminal hydrolase 28 (Homo sapiens) (UniProt Q96RU2). Nature of the assay: blocks human USP28 ubiquitin-rhodamine cleavage (AID 1645857). To be noted: purified USP28, Ub-rhodamine cleavage fluorescence, 30 min; at 25 µM; stronger effect = higher value.
Chain of Ubiquitin carboxyl-terminal hydrolase 28 (Homo sapiens) (Q96RU2 whole entry, looked up): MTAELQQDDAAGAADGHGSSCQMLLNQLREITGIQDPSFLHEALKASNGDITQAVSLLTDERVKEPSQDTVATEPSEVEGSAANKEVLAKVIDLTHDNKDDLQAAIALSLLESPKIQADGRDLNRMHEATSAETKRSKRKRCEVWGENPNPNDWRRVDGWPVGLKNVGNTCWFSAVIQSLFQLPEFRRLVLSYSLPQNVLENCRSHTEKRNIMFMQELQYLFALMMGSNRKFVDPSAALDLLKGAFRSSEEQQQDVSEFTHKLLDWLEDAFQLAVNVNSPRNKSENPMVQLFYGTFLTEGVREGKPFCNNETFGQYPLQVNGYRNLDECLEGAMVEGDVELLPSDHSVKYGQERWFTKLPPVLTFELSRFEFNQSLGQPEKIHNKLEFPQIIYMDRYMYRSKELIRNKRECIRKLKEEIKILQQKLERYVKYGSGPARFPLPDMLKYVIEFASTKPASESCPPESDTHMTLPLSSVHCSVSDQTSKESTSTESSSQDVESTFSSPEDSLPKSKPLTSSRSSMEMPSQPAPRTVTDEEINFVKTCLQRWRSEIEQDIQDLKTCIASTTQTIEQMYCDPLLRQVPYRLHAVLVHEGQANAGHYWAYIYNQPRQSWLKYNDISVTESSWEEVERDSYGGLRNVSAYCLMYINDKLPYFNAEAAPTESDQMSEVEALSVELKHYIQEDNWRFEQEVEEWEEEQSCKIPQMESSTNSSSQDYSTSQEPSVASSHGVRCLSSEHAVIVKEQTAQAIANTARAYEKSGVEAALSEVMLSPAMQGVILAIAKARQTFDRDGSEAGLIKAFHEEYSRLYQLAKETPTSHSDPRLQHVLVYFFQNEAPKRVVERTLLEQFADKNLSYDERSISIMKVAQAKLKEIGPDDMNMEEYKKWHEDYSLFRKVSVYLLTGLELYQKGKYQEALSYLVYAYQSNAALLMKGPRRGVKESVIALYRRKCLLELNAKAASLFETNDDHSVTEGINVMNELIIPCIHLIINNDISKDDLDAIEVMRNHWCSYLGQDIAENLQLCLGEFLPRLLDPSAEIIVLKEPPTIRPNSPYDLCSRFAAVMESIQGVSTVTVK
On to `COCCCNC(=O)c1cc2c(=O)n3ccccc3nc2n1Cc1ccccc1`, for which the inhibition is 9.14%.

Regarding `CS(=O)(=O)N1CCC2(CC1)CN(C(=O)c1ccc3[nH]ccc3c1)Cc1ccccc1O2`, the inhibition was 7.47%.

With `COc1cccc(-c2cnc(C(O)c3sccc3C)[nH]2)c1` (configuration not stated), the inhibition is -14.5%.

As for `CC(C)C(=O)N1c2ncnn2C(c2ccc(Cl)cc2)CC1c1ccccc1` (configuration not stated), the inhibition was -5.15%.

As for `CN1CCCN(C(=O)C2CCCCC2)CC1`, the inhibition is -7.1%.

As for `COc1ccccc1C(=O)Nc1cccc(Oc2ccccc2)c1`, the inhibition was 19.6%.

`Cc1ccc(NC(=O)C2CCN(S(=O)(=O)c3cnc[nH]3)CC2)cc1Cl`: the inhibition is 39% (active).

In the case of `O=C(c1ccc2cc[nH]c2c1)N1CCCC2(COCCN(CC3CC3)C2)C1` (configuration not stated), the inhibition was -13.8%.

With `COc1ccccc1Nc1ncnc2oc(C)c(C)c12`, the inhibition was -18.5%.

For the compound `O=C(COc1ccc2ccccc2c1)NCc1nnnn1-c1ccc(Cl)cc1`, the inhibition was 30.4% (active).

In the case of `Cc1cc(C(=O)CSc2nnc(-c3ccc(F)cc3)n2C)c(C)n1C`, the inhibition is -21.9%.

Consider `COc1cc(-c2nc3sc4c(c3c(=O)[nH]2)CCC(C)C4)ccc1OCc1ccc(C)cc1` (configuration not stated), for which the inhibition is 13.3%.

Regarding `COc1cc(OC)cc(C(=O)Nc2ccc(S(=O)(=O)Nc3cc(C)on3)cc2)c1`, the inhibition was 12.8%.

In the case of `CC1CCN(S(=O)(=O)N2CCCC(C(=O)NC3CCN(Cc4ccccc4)CC3)C2)CC1` (configuration not stated), the inhibition is -8.49%.

With `O=C(c1ccccn1)N1CCn2nc(-c3ccc4ccccc4c3)cc2C1`, the inhibition is 1.7%.

For `Cc1ccc(Nc2nc(O)c(CC(=O)Nc3ccc(C(C)C)cc3)s2)cc1C`, the inhibition is -1.13%.

As for `Cc1oc(-c2cccc(Cl)c2)nc1Cn1c(=O)n(C(C)C)c(=O)c2ccccc21`, the inhibition was -19%.

On to `CC1CCN(c2nc(F)c3c(c2F)S(=O)(=O)CCN3Cc2cccnc2)CC1`, for which the inhibition was -20.5%.

Turning to `COC(=O)c1ccc(C2Oc3ccccc3CN2c2ccccc2Cl)cc1` (configuration not stated), the inhibition is 34.3% (active).

Consider `CS(=O)(=O)c1ccc(Oc2ncc(-c3cccs3)cn2)cc1`, for which the inhibition was 3.89%.

With `O=C(CCN1C(=O)c2cccnc2Sc2ccccc21)Nc1cc(F)ccc1F`, the inhibition was 11%.

Consider `O=C(N[C@H]1C[C@@H]2C[C@H]1N(C(=O)c1ccc3c(c1)OCO3)C2)c1ccccc1`, for which the inhibition was -126%.

On to `c1cc(CNCc2ccc3c(c2)OCO3)ccn1`, for which the inhibition was -2.19%.

Consider `Brc1ccc2[nH]c3c(NCCCN4CCOCC4)ncnc3c2c1`, for which the inhibition was -18.8%.

With `CC(C)Cc1nc2sc3c(NCc4ccco4)ncnc3c2c2c1CCC2`, the inhibition is 21.3%.

Consider `CC(=O)N1CCc2cc(S(=O)(=O)NCC(=O)NCc3ccc4c(c3)OCO4)ccc21`, for which the inhibition is -1.7%.

As to `CSc1nc2c(c(Nc3ccc(C(C)=O)cc3)n1)CCC2`, the inhibition was 53.2% (active).
